Assay results from PubChem BioAssay (NCI).
This is part of a sample that, as a whole, favours compounds with a hit. Of some 79,000 tested, about 15% had one in any assay. Activity calls are given as the source filed them. No stated cut-off is given here; in the data, active means growth inhibition above about 70%; inactive means the rest.

Key:
[1] = NCI Yeast Anticancer Drug Screen. Data for the rad50 strain (AID 155);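 further: 0% = growth of vehicle-only cultures of the same strain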; conditions: S. cerevisiae rad50 strain growth inhibition, hits give high values
Summary of the method: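 Inhibition values express reduced yeast growth in compound-treated cultures relative to vehicle-treated controls.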

[2] = NCI Yeast Anticancer Drug Screen. Data for the mec2-1 strain (AID 157); conditions: S. cerevisiae mec2-1 strain, hits give high values
Summary of the method: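 Yeast mec2-1 mutant treated with compound. Readout: growth inhibition vs vehicle controls.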

[3] = NCI Yeast Anticancer Drug Screen. Data for the sgs1 mgt1 strain (AID 161);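 further: 0% = growth of cultures given vehicle only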; conditions: S. cerevisiae sgs1 mgt1 strain, hits give high values
Summary of the method: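 Genetically altered yeast, compound exposure, growth inhibition relative to vehicle.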

[4] = NCI Yeast Anticancer Drug Screen. Data for the cln2 rad14 strain (AID 165);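 further: 0% = growth equal to vehicle treated cultures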; conditions: S. cerevisiae cln2 rad14 strain, hits give high values
Summary of the method: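 cln2 rad14 yeast strain; compound exposure; growth inhibition read vs vehicle controls.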

[5] = NCI Yeast Anticancer Drug Screen. Data for the bub3 strain (AID 167); conditions: S. cerevisiae bub3 mutant strain, hits give high values
Summary of the method: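 Steps: expose the mutant yeast strain to compound; grow alongside vehicle-treated cultures; measure growth; express inhibition against the vehicle cultures.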

[6] = NCI Yeast Anticancer Drug Screen. Data for the mlh1 rad18 strain (AID 175); conditions: S. cerevisiae mlh1 rad18 strain growth inhibition, hits give high values
Summary of the method: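 Yeast w/ defined DNA-repair lesions; compound exposure; growth vs vehicle controls → % inhibition.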

[7] = at 5.0 µM (retest, dose inferred, filed as 0.5)
[8] = at 50.0 µM (retest, dose inferred, filed as 5.0)

Measured: growth inhibition

CCOc1ccc2c(c1)nc1ccccc1[n+]2CC
inactive: [1]; [7] 2% | [1]; [8] 22% | [1]; at 50.0 µM 20.3% | [2]; [7] 7% | [2]; [8] 33% | [2]; at 50.0 µM 48.6% | [3]; [7] 2% | [3]; [8] 27% | [3]; at 50.0 µM 41.4% | [4]; [7] 2% | [4]; [8] 9% | [4]; at 50.0 µM 56.4% | [5]; [7] 6% | [5]; [8] 36% | [5]; at 50.0 µM 24.3% | [6]; [7] -4% | [6]; [8] 20% | [6]; at 50.0 µM 44.2%

O=C1C=CC(=O)N1C1CCCCC1
active: [1]; [7] 93% | [1]; [8] 99% | [1]; at 50.0 µM 99.6% | [2]; [8] 100% | [2]; at 50.0 µM 99.7% | [3]; [7] 95% | [3]; [8] 99% | [3]; at 50.0 µM 99.5% | [4]; [8] 99% | [4]; at 50.0 µM 99.8% | [5]; [7] 90% | [5]; [8] 99% | [5]; at 50.0 µM 99.7% | [6]; [7] 98% | [6]; [8] 99% | [6]; at 50.0 µM 99.6%
inactive: [2]; [7] 60% | [4]; [7] 30%

Cc1ccc2c(c1)C1(C)C=C(CN3CCN(C)CC3)C(=O)CC1O2 (configuration not stated)
active: [1]; [8] 97% | [1]; at 50.0 µM 99.6% | [2]; [8] 99% | [2]; at 50.0 µM 99.7% | [3]; [8] 99% | [3]; at 50.0 µM 99.8% | [4]; [8] 99% | [4]; at 50.0 µM 99.6% | [5]; [8] 99% | [5]; at 50.0 µM 99.7% | [6]; [8] 99% | [6]; at 50.0 µM 99.5%
inactive: [1]; [7] 16% | [2]; [7] 20% | [3]; [7] 22% | [4]; [7] -4% | [5]; [7] -3% | [6]; [7] 11%

CCOC(=O)CC(NC(=O)c1[nH]cnc1/N=N/N(C)C)C(=O)OCC (configuration not stated)
active: [1]; [8] 95% | [1]; at 50.0 µM 89.1% | [2]; [8] 97% | [2]; at 50.0 µM 91.5% | [3]; [8] 95% | [3]; at 50.0 µM 90.6% | [4]; [8] 96% | [4]; at 50.0 µM 91% | [5]; [8] 97% | [5]; at 50.0 µM 91.8% | [6]; [8] 97% | [6]; at 50.0 µM 78%
inactive: [1]; [7] -24% | [2]; [7] -8% | [3]; [7] -16% | [4]; [7] -11% | [5]; [7] -12% | [6]; [7] -24%

c1ccc(N/N=C(/CC/C(=N\Nc2ccccc2)c2ccccc2)c2ccccc2)cc1
active: [1]; [8] 77% | [1]; at 50.0 µM 95.5% | [2]; [8] 90% | [2]; at 50.0 µM 97% | [3]; [8] 82% | [3]; at 50.0 µM 97.2% | [4]; [8] 81% | [5]; [8] 89% | [5]; at 50.0 µM 95.9% | [6]; [8] 92% | [6]; at 50.0 µM 97.5%
inactive: [1]; [7] 6% | [2]; [7] 4% | [3]; [7] -13% | [4]; [7] -13% | [4]; at 50.0 µM 47.8% | [5]; [7] -5% | [6]; [7] 18%

C1C2OC2C2C1C1CC2C2OC12 (configuration not stated)
inactive: [1]; [7] 1% | [1]; [8] -3% | [1]; at 50.0 µM 7.9% | [2]; [7] 0% | [2]; [8] -4% | [2]; at 50.0 µM -12.8% | [3]; [7] -3% | [3]; [8] -15% | [3]; at 50.0 µM -2.55% | [4]; [7] 2% | [4]; [8] 2% | [4]; at 50.0 µM 19.4% | [5]; [7] 1% | [5]; [8] 1% | [5]; at 50.0 µM -12.9% | [6]; [7] 1% | [6]; [8] -1% | [6]; at 50.0 µM -0.1%

COc1cc(N=Nc2cccc(S(N)(=O)=O)c2)c2ccccc2c1N
inactive: [1]; [7] -6% | [2]; [7] -2% | [3]; [7] 2% | [4]; [7] 34% | [5]; [7] -5% | [6]; [7] 5%
active: [1]; [8] 98% | [1]; at 50.0 µM 95.3% | [2]; [8] 99% | [2]; at 50.0 µM 97.7% | [3]; [8] 99% | [3]; at 50.0 µM 97.4% | [4]; [8] 98% | [4]; at 50.0 µM 95.5% | [5]; [8] 99% | [5]; at 50.0 µM 94.4% | [6]; [8] 98% | [6]; at 50.0 µM 95.8%

O=C1C(=O)N(C(=O)c2ccc(Cl)c(Cl)c2)c2ccc(Cl)cc21
inactive: [1]; [7] -6% | [1]; [8] -4% | [1]; at 50.0 µM 13.6% | [2]; [7] -9% | [2]; [8] 2% | [2]; at 50.0 µM 24.4% | [3]; [7] -7% | [3]; [8] 6% | [3]; at 50.0 µM 35.2% | [4]; [7] -9% | [4]; [8] -20% | [4]; at 50.0 µM 10.8% | [5]; [7] -6% | [5]; [8] 56% | [6]; [7] -8% | [6]; [8] 12% | [6]; at 50.0 µM 64%
active: [5]; at 50.0 µM 91.6%

N#Cc1snc2sc(=O)sc12
active: [1]; [7] 99% | [1]; [8] 100% | [1]; at 50.0 µM 99.5% | [2]; [7] 100% | [2]; [8] 99% | [2]; at 50.0 µM 99.7% | [3]; [7] 100% | [3]; [8] 100% | [3]; at 50.0 µM 99.5% | [4]; [7] 99% | [4]; [8] 100% | [4]; at 50.0 µM 99.2% | [5]; [7] 100% | [5]; [8] 99% | [5]; at 50.0 µM 99.2% | [6]; [7] 100% | [6]; [8] 99% | [6]; at 50.0 µM 99.5%
